Read-out in experiment [1]: serum amyloid A (SAA), SAA1 (gene 6288)
As to the kind of experiment: BSK_CASM3C_SAA: BioMAP Diversity Plus: CASM3C Assay for serum amyloid A (SAA) Biomarker Activity (AID 2283049).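 Also: SAA protein level quantified by ELISA.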 The note with it: primary human coronary artery smooth muscle cells; actives raise or lower the signal.

Experiment [2] can be described thus: BSK_CASM3C_SRB: Viability Assessment in the BioMAP Diversity Plus: CASM3C Assay (AID 2283050). The note with it: primary human coronary artery smooth muscle cells.
Read-out in experiment [3]: Thrombomodulin, THBD (gene 7056)
As to the kind of experiment: BSK_CASM3C_Thrombomodulin: BioMAP Diversity Plus: CASM3C Assay for Thrombomodulin Biomarker Activity (AID 2283051).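 Also: thrombomodulin protein level measured by ELISA 24 h after dosing.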 As to conditions: primary human coronary artery smooth muscle cells; actives raise or lower the signal.

Read-out in experiment [4]: Tissue Factor, F3 (gene 2152)
The experiment can be described thus: BSK_CASM3C_TissueFactor: BioMAP Diversity Plus: CASM3C Assay for Tissue Factor Biomarker Activity (AID 2283052).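 Also: cell surface tissue factor protein level read by ELISA.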 The note with it: primary human coronary artery smooth muscle cells; actives raise or lower the signal.

Read-out in experiment [5]: Interferon-gamma inducible Protein 10 (IP10), CXCL10 (gene 3627)
As to the kind of experiment: BSK_hDFCGF_IP10: BioMAP Diversity Plus: hDFCGF Assay for Interferon-gamma inducible Protein 10 (IP10) Biomarker Activity (AID 2283053). As to conditions: primary human foreskin fibroblasts; actives raise or lower the signal. The essentials: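 Primary human foreskin fibroblasts exposed to chemicals for 24 h. IP-10 measured by ELISA; changes fitted bidirectionally against DMSO baseline.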

Read-out in experiment [6]: Urokinase-type plasminogen activator receptor (uPAR), PLAUR (gene 5329)
The experiment can be described thus: BSK_CASM3C_uPAR: BioMAP Diversity Plus: CASM3C Assay for Urokinase-type plasminogen activator receptor (uPAR) Biomarker Activity (AID 2283054).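 Also: cell-surface uPAR protein level quantified by ELISA.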 The note with it: primary human coronary artery smooth muscle cells; actives raise or lower the signal.

Read-out in experiment [7]: Vascular cell adhesion molecule 1 (VCAM1), VCAM1 (gene 7412)
The experiment can be described thus: BSK_CASM3C_VCAM1: BioMAP Diversity Plus: CASM3C Assay for Vascular cell adhesion molecule 1 (VCAM1) Biomarker Activity (AID 2283055).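 Also: VCAM-1 protein level quantified by ELISA on the cells.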 As to conditions: primary human coronary artery smooth muscle cells; actives raise or lower the signal.

Read-out in experiment [8]: Collagen III, COL3A1 (gene 1281)
The experiment can be described thus: BSK_hDFCGF_CollagenIII: BioMAP Diversity Plus: hDFCGF Assay for Collagen III Biomarker Activity (AID 2283056). The note with it: primary human foreskin fibroblasts; actives raise or lower the signal. The essentials: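 Response relative to DMSO, fitted in both directions, reflects ELISA-measured collagen III in human primary skin fibroblasts 24 h after compound addition.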

Read-out in experiment [9]: Epidermal growth factor receptor (EGFR), EGFR (gene 1956)
As to the kind of experiment: BSK_hDFCGF_EGFR: BioMAP Diversity Plus: hDFCGF Assay for Epidermal growth factor receptor (EGFR) Biomarker Activity (AID 2283057). As to conditions: primary human foreskin fibroblasts; actives raise or lower the signal. The procedure, abridged: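 Primary human foreskin fibroblasts (hDFCGF system), sampled 24 h after dosing; EGFR quantified by ELISA. Bidirectional fit relative to DMSO baseline; SRB total-protein staining in parallel cultures for cytotoxicity.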

Read-out in experiment [10]: Interleukin-8 (IL8), CXCL8 (gene 3576)
The experiment can be described thus: BSK_hDFCGF_IL8: BioMAP Diversity Plus: hDFCGF Assay for Interleukin-8 (IL8) Biomarker Activity (AID 2283058). As to conditions: primary human foreskin fibroblasts; actives raise or lower the signal. The procedure, abridged: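 Fibroblast monolayers (human foreskin, hDFCGF) received test chemical for 24 h before ELISA detection of IL-8; either increases or decreases relative to DMSO count as activity.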

Read-out in experiment [11]: Macrophage colony-stimulating factor (MCSF), CSF1 (gene 1435)
The experiment can be described thus: BSK_hDFCGF_MCSF: BioMAP Diversity Plus: hDFCGF Assay for Macrophage colony-stimulating factor (MCSF) Biomarker Activity (AID 2283060). The note with it: primary human foreskin fibroblasts; actives raise or lower the signal. The procedure, abridged: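 fibroblasts (human foreskin, primary), 24 h post-dose; M-CSF by ELISA; bidirectional fit, DMSO = baseline.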

Experiment [12] in a line: BSK_hDFCGF_SRB: Viability Assessment in the BioMAP Diversity Plus: hDFCGF Assay (AID 2283061).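 Also: cells exposed to compound for 24 h before the read.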 As to conditions: primary human foreskin fibroblasts. The essentials:
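SRB-based viability read on primary human skin fibroblasts at 24 h: TCA fixation, 0.1% dye, 560 nm. Gain or loss of signal is fitted against the DMSO negative control.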

Read-out in experiment [13]: TIMP metallopeptidase inhibitor 1 (TIMP1), TIMP1 (gene 7076)
The experiment can be described thus: BSK_hDFCGF_TIMP1: BioMAP Diversity Plus: hDFCGF Assay for TIMP metallopeptidase inhibitor 1 (TIMP1) Biomarker Activity (AID 2283062). The note with it: primary human foreskin fibroblasts; actives raise or lower the signal. The procedure, abridged:
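Bidirectional curve fitting against DMSO baseline yielded this endpoint, based on ELISA detection of TIMP-1 in primary human foreskin fibroblasts exposed to compound for 24 h.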

Read-out in experiment [14]: Monokine induced gamma interferon (MIG), CXCL9 (gene 4283)
As to the kind of experiment: BSK_hDFCGF_MIG: BioMAP Diversity Plus: hDFCGF Assay for Monokine induced gamma interferon (MIG) Biomarker Activity (AID 2283063). The note with it: primary human foreskin fibroblasts; actives raise or lower the signal. The procedure, abridged:
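Endpoint derived by bidirectional fitting relative to DMSO; MIG quantified via ELISA in primary human foreskin fibroblasts harvested 24 h after dosing.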

Read-out in experiment [15]: Matrix Metallopeptidase 1 (MMP1), MMP1 (gene 4312)
The experiment can be described thus: BSK_hDFCGF_MMP1: BioMAP Diversity Plus: hDFCGF Assay for Matrix Metallopeptidase 1 (MMP1) Biomarker Activity (AID 2283064). As to conditions: primary human foreskin fibroblasts; actives raise or lower the signal. The essentials:
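Primary human foreskin fibroblasts exposed to chemicals for 24 h; MMP1 measured by ELISA. Cytotoxicity tracked by SRB staining in parallel cultures; bidirectional fit relative to DMSO.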

Read-out in experiment [16]: Vascular cell adhesion molecule 1 (VCAM1), VCAM1 (gene 7412)
The experiment can be described thus: BSK_hDFCGF_VCAM1: BioMAP Diversity Plus: hDFCGF Assay for Vascular cell adhesion molecule 1 (VCAM1) Biomarker Activity (AID 2283065).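 As to AC50: VCAM-1 protein level quantified by ELISA after 24 h chemical exposure.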 As to conditions: primary human foreskin fibroblasts; actives raise or lower the signal. The procedure, abridged:
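Measured after 24 h chemical treatment of primary human skin fibroblasts, VCAM-1 was detected by ELISA and concentration-response analysed in both directions versus DMSO vehicle.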

Read-out in experiment [17]: Plasminogen activator inhibitor-1 (PAI1), SERPINE1 (gene 5054)
The experiment can be described thus: BSK_hDFCGF_PAI1: BioMAP Diversity Plus: hDFCGF Assay for Plasminogen activator inhibitor-1 (PAI1) Biomarker Activity (AID 2283066). As to conditions: primary human foreskin fibroblasts; actives raise or lower the signal. The procedure, abridged:
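Human foreskin fibroblast primary cells, 24 h chemical exposure; PAI-1 measured by ELISA. Bidirectional fitting relative to DMSO; parallel cultures stained with SRB for total protein to flag overt cytotoxicity.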

Read-out in experiment [18]: Intercellular Adhesion Molecule 1 (ICAM1), ICAM1 (gene 3383)
As to the kind of experiment: BSK_KF3CT_ICAM1: BioMAP Diversity Plus: KF3CT Assay for Intercellular Adhesion Molecule 1 (ICAM1) Biomarker Activity (AID 2283067). As to conditions: primary human keratinocytes with fibroblasts; actives raise or lower the signal. The essentials: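 Bidirectional curve fitting against a DMSO baseline was applied to ICAM-1 ELISA signal from primary human skin co-cultures harvested 24 h after treatment, with SRB staining of parallel wells for overt cytotoxicity.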

Read-out in experiment [19]: Interferon-gamma inducible Protein 10 (IP10), CXCL10 (gene 3627)
As to the kind of experiment: BSK_KF3CT_IP10: BioMAP Diversity Plus: KF3CT Assay for Interferon-gamma inducible Protein 10 (IP10) Biomarker Activity (AID 2283068). As to conditions: primary human keratinocytes with fibroblasts; actives raise or lower the signal. The procedure, abridged: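 Signal is secreted/surface IP-10 by ELISA in a human primary skin co-culture of keratinocytes and foreskin fibroblasts, taken 24 h post-dosing; DMSO served as negative control.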

Calls of active or inactive are those of the source. The calls were made as follows: active = hit-call score of the fitted dose curve at least 0.9, where 1 is the maximum; inactive = score below 0.9.

Turning to `Cc1ccccc1N`, the outcome in experiment [1], in [2], in experiment [3], in experiment [4], in [5] and in experiment [6] was inactive. Further, the result in experiment [7], in experiment [8], in [9], in experiment [10], in [11] and in [12] was inactive. Besides, the outcome in experiment [13], in experiment [14], in experiment [15], in experiment [16], in experiment [17] and in experiment [18] was inactive. For the same molecule, the outcome in [19] was inactive.
One may read the AC50 as the concentration giving half of the maximal activity seen. In the case of `ClC(Cl)=C(Cl)C(Cl)=C(Cl)Cl`, the outcome in [1], in experiment [2], in experiment [4], in experiment [5], in experiment [6] and in experiment [9] was inactive. For the same molecule, the outcome in experiment [10], in experiment [11], in experiment [12], in [14] and in [16] was inactive. Also, the AC50 in experiment [3] was 0.0235 µM (active); in experiment [7], 20 µM (active); in [8], 20 µM (active); in experiment [13], 20 µM (active); in [15], 32 µM (active); in experiment [17] it was 0.435 µM (active). Moreover, the AC50 in experiment [18] was 32.4 µM (active); in experiment [19], 36.3 µM (active).
In the case of `COP(=S)(OC)Oc1cc(Cl)c(Cl)cc1Cl`, the AC50 in experiment [1] is 20 µM (active); in experiment [7], 16.5 µM (active); in experiment [8], 20 µM (active); in [16] it was 25.4 µM (active). The outcome in [2], in experiment [3], in experiment [4], in [5], in experiment [6] and in experiment [9] was inactive. Further, the outcome in experiment [10], in experiment [12], in experiment [13], in experiment [14], in [15] and in experiment [17] was inactive. Also, the outcome in experiment [18] and in experiment [19] was inactive.
For the molecule `BrCCBr`, the outcome in experiment [1], in experiment [2], in [3], in experiment [4], in experiment [5] and in [6] was inactive. Further, the result in experiment [7], in experiment [8], in experiment [9], in experiment [10], in [11] and in experiment [12] was inactive. The result in [13], in experiment [14], in experiment [15], in experiment [16], in experiment [17] and in [18] was inactive. Besides, the result in [19] was inactive.
For the molecule `C[C@@H]1C[C@@H]([C@H](O)CC2CC(=O)NC(=O)C2)C(=O)[C@@H](C)C1`, the result in [1], in experiment [3], in experiment [4] and in [9] was inactive. The AC50 was 8.63 µM (active) in experiment [2]; 2.32 µM (active) in [5]; 3.8 µM (active) in experiment [6]; 0.926 µM (active) in experiment [7]; 7.54 µM (active) in [10]; 4.1 µM (active) in [11]. The AC50 in experiment [13] was 2.49 µM (active); in experiment [14], 4.4 µM (active); in experiment [15] it was 3.37 µM (active); in [16] it was 0.915 µM (active); in [17], 2.9 µM (active); in [18], 7.24 µM (active). Further, the AC50 in experiment [19] is 12.9 µM (active).
Turning to `NC(=S)Nc1ccccc1`, the outcome in experiment [1], in experiment [2], in experiment [3], in experiment [4], in [5] and in experiment [6] was inactive. Also, the outcome in [7], in [8], in experiment [9], in experiment [10], in [11] and in experiment [12] was inactive. Further, the result in experiment [13], in experiment [14], in experiment [15], in experiment [16], in experiment [17] and in [18] was inactive. Besides, in experiment [19], the outcome was inactive.

Source of the values: PubChem BioAssay (EPA / NIEHS).
